The entries come from a sample that favours hits as a whole.
GIRK2 act – Activates human GIRK2-containing potassium channels. AID 1259324. P48051. activation (% efficacy), % for hits at 37.5 µM. HEK293 GIRK2/NPY4 cells, thallium flux fluorescence. 34,000 tested, under 10 active;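 active = primary screen hit, no activity in plain HEK293 cells, and in GIRK2-only cells above 5% efficacy rising with concentration; inactive = the rest, including fluorescent compounds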;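 note: efficacy is normalized control-subtracted fluorescence 15 s after thallium addition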
AMPAR-TARP mod – modulators of AMPA receptor GluA2-stargazin complexes; calls only at 30 µM; HEK293 GluA2+stargazin, membrane potential dye (FDSS), glutamate EC50; hits were called plate by plate, in both directions; O88602+P19491; 40,000 compounds, 3.5% hits;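 active = any of four per-well response measures lying three or more SD from its plate-wide compound average, in either direction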
Target sequence (O88602 whole entry, looked up): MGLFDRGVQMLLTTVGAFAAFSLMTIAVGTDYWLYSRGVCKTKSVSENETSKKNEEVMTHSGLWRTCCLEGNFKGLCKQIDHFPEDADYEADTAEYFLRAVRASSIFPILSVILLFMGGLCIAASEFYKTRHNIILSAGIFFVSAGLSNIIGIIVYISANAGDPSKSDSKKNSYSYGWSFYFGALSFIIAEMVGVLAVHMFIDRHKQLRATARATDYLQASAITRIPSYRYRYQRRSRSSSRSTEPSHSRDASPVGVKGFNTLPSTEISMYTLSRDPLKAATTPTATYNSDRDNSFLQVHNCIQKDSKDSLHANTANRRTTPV
Target sequence (P19491 whole entry, looked up): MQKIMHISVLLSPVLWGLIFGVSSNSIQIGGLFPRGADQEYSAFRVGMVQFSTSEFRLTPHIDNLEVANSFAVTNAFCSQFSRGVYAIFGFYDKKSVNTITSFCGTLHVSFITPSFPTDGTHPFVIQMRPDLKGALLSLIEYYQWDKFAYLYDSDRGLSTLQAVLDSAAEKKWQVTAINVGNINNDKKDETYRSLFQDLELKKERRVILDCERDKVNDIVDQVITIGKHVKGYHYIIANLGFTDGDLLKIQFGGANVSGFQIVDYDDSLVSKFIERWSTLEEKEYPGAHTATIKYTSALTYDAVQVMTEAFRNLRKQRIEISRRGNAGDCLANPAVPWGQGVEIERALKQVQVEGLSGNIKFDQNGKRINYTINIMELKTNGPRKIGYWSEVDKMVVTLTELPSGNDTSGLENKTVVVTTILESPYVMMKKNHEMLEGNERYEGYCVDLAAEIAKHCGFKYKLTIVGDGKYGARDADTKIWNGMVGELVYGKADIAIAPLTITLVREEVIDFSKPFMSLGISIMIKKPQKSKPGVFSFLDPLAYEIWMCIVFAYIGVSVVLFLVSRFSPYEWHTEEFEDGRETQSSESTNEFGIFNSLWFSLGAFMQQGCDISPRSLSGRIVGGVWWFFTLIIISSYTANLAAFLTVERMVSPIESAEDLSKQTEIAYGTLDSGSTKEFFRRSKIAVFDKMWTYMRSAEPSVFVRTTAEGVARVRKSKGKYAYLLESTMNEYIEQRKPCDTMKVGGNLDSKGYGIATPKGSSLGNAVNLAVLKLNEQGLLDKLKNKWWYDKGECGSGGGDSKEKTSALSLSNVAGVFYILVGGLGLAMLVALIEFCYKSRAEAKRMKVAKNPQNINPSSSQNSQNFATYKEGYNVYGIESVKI
An asterisk follows results filed as active.

Cc1cc([N+](=O)[O-])ccc1NC(=O)c1ccc(=O)n(Cc2cccc([N+](=O)[O-])c2)c1 was read as GIRK2 act inactive and AMPAR-TARP mod active.
Screening CC(C)N1CCc2c(sc(NC(=O)c3ccc(Cl)s3)c2-c2nc3ccccc3s2)C1 returned AMPAR-TARP mod active.
Screening COc1ccc(C2NC(=O)NC(C)=C2C(=O)OCc2ccccc2)c(OC)c1 (stereo not drawn) returned AMPAR-TARP mod active.
COc1cccc2cc(C(=O)NCC(C)(O)c3ccc4c(c3)OCO4)oc12 (stereo not drawn) was read as GIRK2 act inactive and AMPAR-TARP mod inactive.
`NC(=O)Cc1csc(NC(=O)COc2ccc3c(c2)C(=O)CC3)n1` gave GIRK2 act inactive and AMPAR-TARP mod active.
Screening COc1ccc(C(=O)NCCC2=CCCCC2)cc1 returned GIRK2 act inactive and AMPAR-TARP mod inactive.
`CCNc1cc(NCCNC(=O)c2ncccn2)nc(C)n1` gave GIRK2 act inactive and AMPAR-TARP mod active.
`Cc1ccc(C)c(Cn2c(C3CC(=O)N(c4ccccc4)C3)nc3ccccc32)c1` (stereo not drawn) gave AMPAR-TARP mod active.
COc1ccc(S(=O)(=O)Nc2ccc3c(c2)N(C(=O)C2CC2)CC3)cc1 was read as GIRK2 act inactive and AMPAR-TARP mod inactive.
`CCOc1ccc(C(=O)Nc2cc(-n3c(C)nc4ccccc4c3=O)ccc2F)cc1` gave GIRK2 act inactive and AMPAR-TARP mod inactive.
Cc1ccc(-n2nc(C)c3c(Cl)c(C(=O)NCCc4ccc(S(N)(=O)=O)cc4)cnc32)cc1 was read as AMPAR-TARP mod inactive.
For CCCN1CCCc2cc(CCNC(=O)C(=O)NCCc3ccccc3)ccc21 the results were AMPAR-TARP mod inactive.
`CCOc1ccc(C(=O)Nc2c3c(nn2C)CCC3)cc1` gave GIRK2 act inactive and AMPAR-TARP mod inactive.
`Cn1cc(CC(=O)Nc2ccccc2NC(=O)c2ccccn2)c2ccccc21` gave GIRK2 act inactive.
Cc1cccc(-n2ncc3c(=O)n(CC(=O)N4CCc5ccccc54)cnc32)c1C was read as AMPAR-TARP mod inactive.
O=S(=O)(c1cc(F)ccc1F)N1CCC(Cn2ccnc2-c2ccccc2)CC1 was read as GIRK2 act inactive and AMPAR-TARP mod active.
`CCOc1ccc2nc(N(CCN3CCOCC3)C(=O)c3ccnn3C)sc2c1` gave GIRK2 act inactive and AMPAR-TARP mod inactive.
For C=CCc1c(C)nc2c(-c3ccccc3)cnn2c1NCCN1CCOCC1 the results were GIRK2 act inactive and AMPAR-TARP mod inactive.
Screening COc1ccc(S(=O)(=O)NCC#CCN2CCc3ccccc3C2)cc1C returned GIRK2 act inactive and AMPAR-TARP mod active.
O=C(Nc1ccccc1)C(=O)Nc1ccc([N+](=O)[O-])cc1 was read as AMPAR-TARP mod inactive.
`Cn1c(=O)c2c(ncn2Cc2ccccc2)n(C)c1=O` gave AMPAR-TARP mod inactive.
COc1ccc(S(=O)(=O)CC(=O)Nc2nc(-c3cc(Cl)ccc3Cl)cs2)cc1 was read as GIRK2 act inactive and AMPAR-TARP mod inactive.
COC(=O)Cc1c(C)c2ccc(OCC(=O)c3ccc(F)cc3)cc2oc1=O was read as AMPAR-TARP mod active.
Screening CCOC(=O)NCc1nc2ccccc2n1Cc1ccccc1F returned GIRK2 act inactive and AMPAR-TARP mod active.
`COC(=O)NCC(O)Cc1ccccc1` (stereo not drawn) gave GIRK2 act inactive and AMPAR-TARP mod inactive.
For COc1ccc(OCC(=O)Nc2ccc3c(c2)N(CCC(C)C)C(=O)C(C)(C)CO3)cc1 the results were AMPAR-TARP mod inactive.
Cc1cc(N(C)C)nc(NCCNC(=O)c2ccc(Br)o2)n1 was read as GIRK2 act inactive.
COC(=O)C1=C(CS(=O)(=O)c2ccccc2)NC(=O)NC1c1ccc(OC)c(OC)c1 (stereo not drawn) was read as AMPAR-TARP mod active.
For Nc1nc(-c2ccco2)nn1C(=O)c1ccc(F)cc1 the results were AMPAR-TARP mod inactive.
Screening Cn1c(=O)c2cc(C(=O)NCCCN3CCOCC3)sc2n(C)c1=O returned GIRK2 act inactive and AMPAR-TARP mod active.
`O=C(CN1CCC(c2nnc(C3CC3)o2)CC1)NCCc1ccccc1` gave GIRK2 act inactive and AMPAR-TARP mod active.
O=C(NCC1CCN(Cc2ccco2)CC1)c1ccc2c(c1)OCO2 was read as GIRK2 act inactive.
For O=C(NCCc1ccccc1)c1ccc(Cn2c(=S)[nH]c3ccc(Br)cc3c2=O)cc1 the results were GIRK2 act inactive and AMPAR-TARP mod inactive.

Assay outcomes as filed in PubChem.
